From PubChem
Sampled rows, rich in hits. Any-hit rate of the full collection: about 1.8%.
PKD1 kinase inh – inhibitors of human PKD1 kinase; inhibition, % (no concentration beside the values); 0.056% of 200,000 active; AID 797; PKD1 kinase fluorescence polarization assay; Q15139
LANA-H2B inh – blocks KSHV LANA binding to histone H2A/H2B. 0.6% of 320,000 active. inhibition, % (test concentration not listed). Q9QR71. cell-free LANA-H2A/H2B peptide, fluorescence polarization; in the data active = inhibition mostly above about 10%, no sharp cut-off; inactive = mostly below about 6.7%
Target sequence (Q9QR71 whole entry, looked up): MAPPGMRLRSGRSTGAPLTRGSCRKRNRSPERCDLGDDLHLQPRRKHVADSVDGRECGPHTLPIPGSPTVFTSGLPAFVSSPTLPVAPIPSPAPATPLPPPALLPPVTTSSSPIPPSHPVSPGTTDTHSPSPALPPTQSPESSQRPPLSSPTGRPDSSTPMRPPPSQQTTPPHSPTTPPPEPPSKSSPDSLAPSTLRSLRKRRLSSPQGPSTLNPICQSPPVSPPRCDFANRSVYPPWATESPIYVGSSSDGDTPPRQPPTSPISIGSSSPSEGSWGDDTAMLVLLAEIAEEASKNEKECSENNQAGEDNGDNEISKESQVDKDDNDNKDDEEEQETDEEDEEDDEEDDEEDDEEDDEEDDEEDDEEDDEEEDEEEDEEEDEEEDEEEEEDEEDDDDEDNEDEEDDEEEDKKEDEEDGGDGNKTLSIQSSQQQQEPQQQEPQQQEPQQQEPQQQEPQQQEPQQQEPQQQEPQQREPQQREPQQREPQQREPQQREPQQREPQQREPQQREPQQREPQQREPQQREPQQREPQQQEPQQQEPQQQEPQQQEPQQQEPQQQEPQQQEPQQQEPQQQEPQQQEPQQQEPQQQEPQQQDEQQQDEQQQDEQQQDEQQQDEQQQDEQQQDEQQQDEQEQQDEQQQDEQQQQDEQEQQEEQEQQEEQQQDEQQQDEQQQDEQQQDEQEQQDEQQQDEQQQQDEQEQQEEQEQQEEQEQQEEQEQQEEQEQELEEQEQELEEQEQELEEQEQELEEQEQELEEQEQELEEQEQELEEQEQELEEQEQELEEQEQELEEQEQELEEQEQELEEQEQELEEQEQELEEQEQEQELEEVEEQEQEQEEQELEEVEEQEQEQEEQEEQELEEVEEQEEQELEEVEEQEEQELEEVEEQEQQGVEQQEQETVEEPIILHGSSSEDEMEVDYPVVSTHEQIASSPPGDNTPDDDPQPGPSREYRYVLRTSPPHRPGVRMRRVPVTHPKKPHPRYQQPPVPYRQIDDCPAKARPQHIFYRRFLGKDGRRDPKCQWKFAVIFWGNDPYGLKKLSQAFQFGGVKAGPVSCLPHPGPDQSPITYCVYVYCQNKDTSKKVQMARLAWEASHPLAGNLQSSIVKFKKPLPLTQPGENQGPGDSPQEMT
GRK2 aptamer HTS – inhibitors of human GRK2 displacing RNA aptamer. P25098. bead flow cytometry, FAM-aptamer displacement from GRK2. inhibition of aptamer binding, % at 10 µM. 0.59% of 330,000 active. AID 488847;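 active = inhibition of aptamer binding above 40%, roughly 3 SD of noise, on plates passing a quality check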;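 note: median bead fluorescence of bound FAM aptamer so fluorescent compounds give negative values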
DSG3 Ab inh – human desmoglein-3 autoantibody binding inhibition | P32926 | DSG3-coupled beads, scFv-anti-DSG3-GFP binding, flow cytometry; hits give low values | binding (percent of control), % at 10 µM | 0.48% of 310,000 active | AID 588358;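 active = binding more than 3 SD below its plate's average and above zero; inconclusive = below that plate limit but binding exactly zero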;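 note: hits lower antibody fragment binding to DSG3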
HDAC3 inh – human HDAC3 inhibition; O15379; recombinant HDAC3, fluorogenic peptide/trypsin coupled, fluorescence; inhibition, % at 8.3 µM; 0.15% of 320,000 active; AID 2718; in the data active = inhibition above about 26%, passing the limit was not always enough; inconclusive = no clear call, values can overlap the other calls
VLA-4 inh – inhibition in a human VLA-4 binding assay | P13612 | VLA-4 expressing cells, ligand binding flow cytometry | inhibition, % (about 7 µM as worked out from the volumes in the protocol) | 0.2% of 330,000 active | AID 2557
Hits are given with their value. Cut-off read from the data, not from the text of the source, unless noted: active = inhibition above about 50%; inactive = the rest.

For CCCCN(C)CC(O)Cn1cc(/C=C/C(=O)c2cccs2)c2ccccc21 (centres undefined) the results were PKD1 kinase inh inactive, LANA-H2B inh active, GRK2 aptamer HTS inactive, DSG3 Ab inh inactive, HDAC3 inh inactive and VLA-4 inh inactive.
For COc1ccc2[nH]cc(CCNC(=S)NC3CCCC3)c2c1 the results were PKD1 kinase inh inactive, LANA-H2B inh inactive, GRK2 aptamer HTS inactive, HDAC3 inh inactive and VLA-4 inh inactive.
COc1cccc(NC(=O)CN(C)C(=O)c2c(C)nn(-c3ccccc3)c2Cl)c1 was read as LANA-H2B inh inactive, GRK2 aptamer HTS inactive, DSG3 Ab inh inactive, HDAC3 inh inactive and VLA-4 inh inactive.
`Cc1nn(S(=O)(=O)c2ccc(Cl)cc2)c(C)c1Sc1ccc([N+](=O)[O-])cc1` gave PKD1 kinase inh inactive, LANA-H2B inh 12, GRK2 aptamer HTS inactive, DSG3 Ab inh inactive, HDAC3 inh inactive and VLA-4 inh inactive.
Screening CCN1CCN(S(=O)(=O)c2ccc(Cl)c(C(=O)NCc3ccco3)c2)CC1 returned LANA-H2B inh inactive, GRK2 aptamer HTS inactive, DSG3 Ab inh inactive, HDAC3 inh inactive and VLA-4 inh inactive.
`Cc1cc(NC(=O)CSc2n[nH]c(-c3ccc(Cl)cc3Cl)n2)no1` gave LANA-H2B inh inactive, GRK2 aptamer HTS inactive, HDAC3 inh inactive and VLA-4 inh inactive.
Screening CCc1ccc(NC(=O)CSc2nc3n[nH]c(C)c3c(=N)n2-c2cccc(OC)c2)cc1 returned PKD1 kinase inh inactive, LANA-H2B inh inactive, GRK2 aptamer HTS inactive, DSG3 Ab inh inactive, HDAC3 inh inactive and VLA-4 inh inactive.
Screening CCOC(=O)C1(Cc2cccc(Cl)c2)CCCN(C(=O)c2ccoc2C)C1 (centres undefined) returned LANA-H2B inh 95, GRK2 aptamer HTS inactive, DSG3 Ab inh inactive, HDAC3 inh inactive and VLA-4 inh inactive.
Screening Cc1oc(=O)cc(OCc2ccccc2)c1C returned GRK2 aptamer HTS 45 and DSG3 Ab inh inactive.
Screening CC1Sc2ccc(S(=O)(=O)CCC(=O)N3CCN(c4cccc(Cl)c4)CC3)cc2NC1=O (centres undefined) returned LANA-H2B inh 30, GRK2 aptamer HTS inactive, DSG3 Ab inh inactive, HDAC3 inh inactive and VLA-4 inh inactive.
Screening CCOc1ccccc1C(=O)N[C@H](C(=O)OCc1cc([N+](=O)[O-])cc2c1OCOC2)C(C)C returned PKD1 kinase inh inactive, LANA-H2B inh inactive, GRK2 aptamer HTS inactive, DSG3 Ab inh inactive, HDAC3 inh inactive and VLA-4 inh inactive.
Screening OC(C#CCN1CCCCCC1)(c1ccccc1)c1cccnc1 (centres undefined) returned LANA-H2B inh 15, GRK2 aptamer HTS inactive, DSG3 Ab inh inactive, HDAC3 inh inactive and VLA-4 inh inactive.
For Cc1nc(N)c(Cc2ccccc2F)c(N)n1 the results were PKD1 kinase inh inactive, LANA-H2B inh inactive, GRK2 aptamer HTS inactive, DSG3 Ab inh 24, HDAC3 inh inactive and VLA-4 inh inactive.
Screening COCCNC(=O)c1c[nH]c2ccc(OC)cc2c1=O returned PKD1 kinase inh inactive, LANA-H2B inh inactive, GRK2 aptamer HTS inactive, DSG3 Ab inh inactive, HDAC3 inh inactive and VLA-4 inh inactive.
`NC(=O)CC(NC(=O)c1ccccc1)c1ccc(N2CCC(N3CCCC3)CC2)c([N+](=O)[O-])c1` (centres undefined) gave LANA-H2B inh inactive, GRK2 aptamer HTS inactive, DSG3 Ab inh inactive, HDAC3 inh inactive and VLA-4 inh inactive.
CC(C)C(NC(=O)CCNC(=O)c1ccc(C(C)(C)C)cc1)c1nc2ccccc2[nH]1 (centres undefined) was read as LANA-H2B inh inactive, GRK2 aptamer HTS inactive, DSG3 Ab inh inactive, HDAC3 inh inactive and VLA-4 inh inactive.
For Cc1ccccc1NC(=O)CSc1n[nH]c(-c2ccco2)n1 the results were PKD1 kinase inh inactive, LANA-H2B inh 16, GRK2 aptamer HTS inactive, DSG3 Ab inh inactive, HDAC3 inh inactive and VLA-4 inh inactive.
Screening COC(=O)c1ccc(C2C(Oc3ccc(OC)cc3)C(=O)N2CCc2ccc(OC)c(OC)c2)cc1 (centres undefined) returned PKD1 kinase inh inactive, LANA-H2B inh inactive, GRK2 aptamer HTS inactive, DSG3 Ab inh 72, HDAC3 inh inactive and VLA-4 inh inactive.
`CS(=O)(=O)Nc1ccc([N+](=O)[O-])cc1Oc1ccccc1` gave PKD1 kinase inh inactive, LANA-H2B inh 32, GRK2 aptamer HTS inactive, DSG3 Ab inh inactive, HDAC3 inh inactive and VLA-4 inh inactive.
`O=C(CN1CCN(C(=O)c2ccco2)CC1)Nc1cc(S(=O)(=O)N2CCCC2)ccc1Cl` gave DSG3 Ab inh inactive.
Screening Cc1cc(C)c(S(N)(=O)=O)c(C)c1N(C)S(=O)(=O)c1ccc(Cl)cc1 returned LANA-H2B inh 12, GRK2 aptamer HTS inactive, HDAC3 inh inactive and VLA-4 inh inactive.
`CC(=O)Nc1ccc2nc(NC(=O)c3ccc([N+](=O)[O-])s3)sc2c1` gave LANA-H2B inh 30, GRK2 aptamer HTS 87, HDAC3 inh inactive and VLA-4 inh inactive.
`O=C(CCCNC(=O)c1ccc(Cl)cc1)Nc1nccs1` gave LANA-H2B inh inactive, GRK2 aptamer HTS inactive, DSG3 Ab inh inactive, HDAC3 inh inactive and VLA-4 inh inactive.
COc1ccc(NC(=O)CSc2nc(N3CCCCC3)nc(N3CCCCC3)n2)cc1 was read as PKD1 kinase inh inactive, LANA-H2B inh inactive, GRK2 aptamer HTS inactive, DSG3 Ab inh 88, HDAC3 inh inactive and VLA-4 inh inactive.
`O=C(NC1CCC(O)CC1)c1ccc(NS(=O)(=O)c2cccc([N+](=O)[O-])c2)cc1` (centres undefined) gave LANA-H2B inh 24, GRK2 aptamer HTS inactive, DSG3 Ab inh inactive, HDAC3 inh inactive and VLA-4 inh inactive.
For Cc1ccc(C(=O)NCc2ccccn2)cc1S(=O)(=O)N1CCCCC1 the results were LANA-H2B inh inactive, GRK2 aptamer HTS inactive, DSG3 Ab inh inactive, HDAC3 inh inactive and VLA-4 inh inactive.
`O=C(N/N=C1/C(=O)c2cccc3cccc1c23)c1ccc(Cl)cc1` gave PKD1 kinase inh inactive, LANA-H2B inh inactive, GRK2 aptamer HTS inactive, DSG3 Ab inh 61, HDAC3 inh inactive and VLA-4 inh inactive.
`COc1cccc(NC(=O)Cc2ccccc2)c1` gave PKD1 kinase inh inactive, LANA-H2B inh inactive, GRK2 aptamer HTS inactive, DSG3 Ab inh inactive, HDAC3 inh inactive and VLA-4 inh inactive.
Screening O=c1[nH]c(Cc2ccccc2)nc2c1oc1ccccc12 returned PKD1 kinase inh inactive, LANA-H2B inh 8.2, GRK2 aptamer HTS inactive, DSG3 Ab inh inactive, HDAC3 inh inactive and VLA-4 inh inactive.
For COc1ccc(/C=C/C(=O)Nc2cc(S(=O)(=O)N3CCOCC3)ccc2C)cc1OC the results were PKD1 kinase inh inactive, LANA-H2B inh active, GRK2 aptamer HTS inactive, DSG3 Ab inh inactive, HDAC3 inh inactive and VLA-4 inh inactive.
CN(C)c1cccc(C(=O)OCCCC(=O)c2ccc(F)cc2)c1 was read as LANA-H2B inh inactive, GRK2 aptamer HTS inactive, DSG3 Ab inh inactive, HDAC3 inh inactive and VLA-4 inh inactive.
Screening Cc1ccc(-c2cc(=O)c3cc(F)ccc3[nH]2)cc1 returned PKD1 kinase inh inactive, LANA-H2B inh inactive, GRK2 aptamer HTS inactive, DSG3 Ab inh inactive, HDAC3 inh inactive and VLA-4 inh inactive.
Screening CC12CCC(=O)C=C1C(F)CC1C2C(O)CC2(C)C1CCC2(O)C(=O)CO (centres undefined) returned DSG3 Ab inh inactive.
